PubChem BioAssay (NCATS)
Results filed as inconclusive are left out. The source made the active and inactive calls. Calls follow the shape of the dose curve; as a rule, active = well fitted curve in either direction with a large enough effect (not every such curve was filed as active); inconclusive = small, poorly fitted or top-dose-only effect, or another doubt; inactive = flat fitted curve, though single readings scatter.

Assay: AP1 Signaling Pathway (AID 357);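 also: ME-180 reporter cells stimulated with EGF at its EC50 level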
Details: ME-180 (cervical carcinoma) AP-1-bla reporter, EGF-induced, beta-lactamase ratio, 5 h; at 17.2 µM (top of the series) unless noted
Procedure, shortened: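 AP-1-bla ME-180 cells, Opti-MEM + 0.5% dialyzed FBS, plated overnight 37 °C. Cpd titration + EC50 EGF, 5 h 37 °C. CCF4 2.5 h RT; ex 405, em 460/530 ratio → %activity, AC50.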
% is scaled to controls: 0 for no effect and ±100 for the full control effect.

Activity change, negative = inhibition, inactive:
COc1cc(S(=O)(=O)N2CCN(C)CC2)c(OC)cc1Br 9.1%
COCCOC(=O)c1c(C)nc(SCC(=O)Nc2ccc(OC)cc2)c(C#N)c1-c1ccco1 -13.3%
Cc1ccc(N2C(=O)C3ON(c4ccccc4)C(c4ccncc4)C3C2=O)c(C)c1 (stereo not drawn) 4.43%
Cc1nc(-c2c(-c3ccc(O)cc3O)noc2C(F)(F)F)cs1 -11.8%
CC(=O)O[C@@]12CO[C@@H]1C[C@H](O)[C@@]1(C)C(=O)[C@H](O)C3=C(C)[C@@H](OC(=O)[C@H](O)[C@@H](NC(=O)OC(C)(C)C)c4ccccc4)C[C@](O)([C@@H](OC(=O)c4ccccc4)[C@H]21)C3(C)C -3.46%
CCC(=NC(CC)CO)C1=C(O)CC(C)(C)CC1=O (stereo not drawn) 16.1%
CSc1nc(NC(C)=O)nc(C)c1Cl 11.1%
Cc1cccc(-c2nnc3n2N=C(c2ccccc2)CS3)c1 -18.5%
COc1ccc(NCc2cc3ccccc3[nH]c2=O)cc1 -1.34%
CC(C)CN1C(=O)NC(NC(=O)c2cccnc2)(C(F)(F)F)C1=O (stereo not drawn) -6.13%
COc1cc([C@@H]2[C@H]3CN(C)CC=C3C(C#N)=C(N)C2(C#N)C#N)cc2c1OCO2 -11%
COc1ccc(OC)c(C2C(C(=O)c3sc(C)nc3C)=C(O)C(=O)N2CCN2CCOCC2)c1 (stereo not drawn) 4.44%
CC1(C)CC(NC(=O)C23CCC(C)(/C(=N/O)C2)C3(C)C)CC(C)(C)N1 (stereo not drawn) 1.22%
COC(=O)/C=c1/s/c(=C(/C#N)C(=O)N2CCOCC2)n(-c2ccccc2)c1=O 8.21%
COC(=O)CN(c1nc(C)cc(OC)n1)S(=O)(=O)c1ccccc1 -9.15%
CCn1nc(NC(=O)c2ccco2)c2cc3ccccc3nc21 -5.14%
COc1ccc(/C(O)=C2\C(=O)C(=O)N(CCN(C)C)C2c2cccc(OC)c2OC)cc1 (stereo not drawn) 10.8%
Nc1ncnc2nc(SCc3ccccc3)[nH]c12 -9.21%
C=CCc1c(C)c(C#N)c2nc3ccccc3n2c1N1CCN(C)CC1 -17.1%
NC(=O)C1CCN(C2OC(=O)c3ccccc32)CC1 (stereo not drawn) 2.97%
O=C(CN1C(=O)c2ccccc2C1=O)NCc1ccncc1 -3.15%
C=CCN(C(=O)CCC(=O)O)C1CC(=O)N(c2ccc(OC)cc2)C1=O (stereo not drawn) 6.46%
CCOC(=O)CSC1=C(C#N)C(c2ccc(OC)cc2)C2=C(CC(C)(C)CC2=O)N1 (stereo not drawn) -15.4%
Nc1nc2n(n1)C(c1cccs1)CC(c1ccc(Br)cc1)N2 (stereo not drawn) 0.611%
Cc1ccc(C(=O)C2=C(O)C(=O)N(c3ncccn3)C2c2cccc(Cl)c2)o1 (stereo not drawn) -1.15%
COc1cccc(C2C(C(=O)c3sc(C)nc3C)=C(O)C(=O)N2CCN2CCOCC2)c1OC (stereo not drawn) 3.76%
COc1ccc(C(=O)N2CCCC(c3ccccc3)C2)cc1 (stereo not drawn) -9.81%
FC(F)(F)c1cccc(N2CCc3cn[nH]c32)c1 -1.96%
COc1cccc(C2/C(=C(\O)c3ccc4c(c3)OCCO4)C(=O)C(=O)N2CCN(C)C)c1 (stereo not drawn) -3.08%
COc1ccc(C2/C(=C(/O)c3ccccc3)C(=O)C(=O)N2c2ncccn2)cc1OC (stereo not drawn) -3.2%
Cn1ncc(N=Cc2ccccc2O)c1C(=O)N1CCOCC1 2.72%
CC(=O)N/C(=N/c1nc(C)cc(C)n1)Nc1ccc(NC(C)=O)cc1 -2.08%
CSCCC(CO)NC(=O)OCc1ccccc1 (stereo not drawn) 0.666%
COCCCN1C(=O)C(O)=C(C(=O)c2ccco2)C1c1ccc(Br)cc1 (stereo not drawn) -15.5%
CCOC(=O)c1c(C(C#N)C#N)cc(C)nc1C 9.21%
C/C=C/c1ccccc1OCc1ccc(C(=O)O)o1 -6.57%
Nc1nnnn1/N=C/c1ccccn1 -1.28%
CCOc1ccc(N=C2C(=O)N(CN3CCOCC3)c3ccccc32)cc1 2.27%
COc1nc(NS(=O)(=O)c2ccc(C)cc2)nc(C)c1Cl 6.72%

Assay: NFAT Signaling Pathway (AID 444);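 also: carbachol stimulus at about its EC50 of 1 µM final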
Details: Jurkat NFAT-bla M1, carbachol, beta-lactamase ratio, 5 h; at 17.2 µM (top of the series) unless noted
Procedure, shortened: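 Jurkat cells with NFAT-driven β-lactamase reporter and co-expressed M1 receptor, stimulated with carbachol (final 1 uM, ~EC50), compound titration, 5 h at 37 °C. CCF4 loaded 1 h at RT; 460/530 nm ratio gave %activity and AC50.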

Activity change, negative = inhibition, inactive:
COc1cc(S(=O)(=O)N2CCN(C)CC2)c(OC)cc1Br -13.8%
COCCOC(=O)c1c(C)nc(SCC(=O)Nc2ccc(OC)cc2)c(C#N)c1-c1ccco1 -14.8%
Cc1ccc(N2C(=O)C3ON(c4ccccc4)C(c4ccncc4)C3C2=O)c(C)c1 (stereo not drawn) 26.3%
Cc1nc(-c2c(-c3ccc(O)cc3O)noc2C(F)(F)F)cs1 -22%
CC(=O)O[C@@]12CO[C@@H]1C[C@H](O)[C@@]1(C)C(=O)[C@H](O)C3=C(C)[C@@H](OC(=O)[C@H](O)[C@@H](NC(=O)OC(C)(C)C)c4ccccc4)C[C@](O)([C@@H](OC(=O)c4ccccc4)[C@H]21)C3(C)C 29.1%
CCC(=NC(CC)CO)C1=C(O)CC(C)(C)CC1=O (stereo not drawn) -5.13%
CSc1nc(NC(C)=O)nc(C)c1Cl -9.42%
Cc1cccc(-c2nnc3n2N=C(c2ccccc2)CS3)c1 -10.4%
COc1ccc(NCc2cc3ccccc3[nH]c2=O)cc1 -19.9%
CC(C)CN1C(=O)NC(NC(=O)c2cccnc2)(C(F)(F)F)C1=O (stereo not drawn) 3.51%
COc1cc([C@@H]2[C@H]3CN(C)CC=C3C(C#N)=C(N)C2(C#N)C#N)cc2c1OCO2 9.82%
COc1ccc(OC)c(C2C(C(=O)c3sc(C)nc3C)=C(O)C(=O)N2CCN2CCOCC2)c1 (stereo not drawn) 16.6%
CC1(C)CC(NC(=O)C23CCC(C)(/C(=N/O)C2)C3(C)C)CC(C)(C)N1 (stereo not drawn) 10.5%
COC(=O)/C=c1/s/c(=C(/C#N)C(=O)N2CCOCC2)n(-c2ccccc2)c1=O -4.89%
COC(=O)CN(c1nc(C)cc(OC)n1)S(=O)(=O)c1ccccc1 -15.3%
CCn1nc(NC(=O)c2ccco2)c2cc3ccccc3nc21 5.58%
COc1ccc(/C(O)=C2\C(=O)C(=O)N(CCN(C)C)C2c2cccc(OC)c2OC)cc1 (stereo not drawn) -5.32%
Nc1ncnc2nc(SCc3ccccc3)[nH]c12 -4.19%
C=CCc1c(C)c(C#N)c2nc3ccccc3n2c1N1CCN(C)CC1 4.5%
NC(=O)C1CCN(C2OC(=O)c3ccccc32)CC1 (stereo not drawn) 1.22%
O=C(CN1C(=O)c2ccccc2C1=O)NCc1ccncc1 -0.713%
C=CCN(C(=O)CCC(=O)O)C1CC(=O)N(c2ccc(OC)cc2)C1=O (stereo not drawn) -8.7%
CCOC(=O)CSC1=C(C#N)C(c2ccc(OC)cc2)C2=C(CC(C)(C)CC2=O)N1 (stereo not drawn) 7.5%
Nc1nc2n(n1)C(c1cccs1)CC(c1ccc(Br)cc1)N2 (stereo not drawn) 11%
Cc1ccc(C(=O)C2=C(O)C(=O)N(c3ncccn3)C2c2cccc(Cl)c2)o1 (stereo not drawn) 24.9%
COc1cccc(C2C(C(=O)c3sc(C)nc3C)=C(O)C(=O)N2CCN2CCOCC2)c1OC (stereo not drawn) 12.8%
COc1ccc(C(=O)N2CCCC(c3ccccc3)C2)cc1 (stereo not drawn) 18.5%
FC(F)(F)c1cccc(N2CCc3cn[nH]c32)c1 0.155%
COc1cccc(C2/C(=C(\O)c3ccc4c(c3)OCCO4)C(=O)C(=O)N2CCN(C)C)c1 (stereo not drawn) 2.4%
COc1ccc(C2/C(=C(/O)c3ccccc3)C(=O)C(=O)N2c2ncccn2)cc1OC (stereo not drawn) -4.09%
Cn1ncc(N=Cc2ccccc2O)c1C(=O)N1CCOCC1 -6.4%
CC(=O)N/C(=N/c1nc(C)cc(C)n1)Nc1ccc(NC(C)=O)cc1 -3.91%
CSCCC(CO)NC(=O)OCc1ccccc1 (stereo not drawn) -0.945%
COCCCN1C(=O)C(O)=C(C(=O)c2ccco2)C1c1ccc(Br)cc1 (stereo not drawn) 11.4%
CCOC(=O)c1c(C(C#N)C#N)cc(C)nc1C -6.15%
C/C=C/c1ccccc1OCc1ccc(C(=O)O)o1 -2.78%
Nc1nnnn1/N=C/c1ccccn1 -4.47%
CCOc1ccc(N=C2C(=O)N(CN3CCOCC3)c3ccccc32)cc1 6.57%
COc1nc(NS(=O)(=O)c2ccc(C)cc2)nc(C)c1Cl -25.4%
